This passage reports composite z-score results from PubChem BioAssay.

In this assay the test system is XIP peptide (Xip251-270). In words: compounds binding XIP fragment 251-270 – biochemical, small-molecule microarray, fluorescence 635/667 nm, 0.5 µg/mL protein, primary screen (AID 1183). Conditions: fluorescence 635 nm, higher = more signal.
Turning to `CC(CCN1CCCCc2nc(C)c(C)cc21)=NO[C@H](C)c1cn([C@@H]2COC[C@H]2O)nn1`, the composite z-score was 0.382.
Take `CC(C)[C@H](NC(=O)OC(C)(C)C)[C@@H](O)CC(=O)C(C)(C)C`: the composite z-score was -0.19.
On to `COC(=O)CC=C[C@@H](C)[C@@H](C=NOC[C@@H](O)COCc1ccco1)NS(=O)(=O)c1ccc(C)cc1`, for which the composite z-score came out at 0.239.
`CCN1C(=O)[C@H]2[C@H]3[C@H](O)[C@H](O)CC(=NOC[C@@H](O)COCc4ccco4)[C@H]3CC[C@H]2C1=O`: the composite z-score was 0.505.
As to `CCN1C(=O)[C@H]2[C@H]3[C@H](O)[C@H](O)CC(=NOCC[C@@H]4C=C[C@H](OC(C)=O)[C@@H](COC(C)=O)O4)[C@@H]3CC[C@H]2C1=O`, the composite z-score was 0.529.
The same measure for `CCOC(=O)[C@H](Cc1ccccc1)NC(=O)CCC1CC(OC(=O)NCc2ccc3c(c2)OCO3)CC2(CCCC(COC(=O)NCCOc3ccccc3)O2)O1` (stereo partly specified): 0.565; for `C[C@H]1CC[C@H]2C(=O)N[C@H](Cc3ccccc3)C(=O)N2[C@@H]1c1ccccc1`: 0.647.
Regarding `CC(CCC(=O)OC[C@H]1O[C@H](C#Cc2ccccc2)C=C[C@@H]1Oc1ccc(C)cc1)=NOC(C)CN1CCCCc2nc(C)c(C)cc21` (stereo partly specified), the composite z-score came out at 0.0787.
The same measure for `CC(CCC(=O)OC[C@H]1O[C@H](C#Cc2ccccc2)C=C[C@@H]1Oc1ccc(C)cc1)=NO[C@H](C)c1cn([C@@H]2COC[C@H]2O)nn1`: -0.391.
As for `CCN1C(=O)[C@H]2[C@@H]3C(=CC[C@H]2C1=O)C(=O)[C@H]1O[C@H]1[C@H]3O`, the composite z-score came to 0.568.
The figure for `CCO[C@H](c1cc(OC)cc([N+](=O)[O-])c1OC)[C@H](C)[C@@H](OC)[C@H](C)C=CCC(=O)OC` is 0.0025; for `CCOC(=O)CCN1C(=O)[C@H]2[C@H]3[C@H](O)[C@H](O)CC(=NNC(=O)OCC)[C@H]3CC[C@H]2C1=O` it is -0.397.
`CC(C)=CCCC(C)=CCON=C1C[C@@H](O)[C@@H](O)[C@@H]2[C@@H]3C(=O)N(C4CCCCC4)C(=O)[C@@H]3CC[C@H]12`: the composite z-score worked out at 0.722.
`CCOC(=O)CCN1C(=O)[C@H]2[C@H]3[C@H](O)[C@H](O)CC(=NOCC=C(C)CCC=C(C)C)[C@@H]3CC[C@H]2C1=O`: the composite z-score is 0.613.
The same measure for `COc1cccc([C@H]2Oc3ccc(OC)cc3C(=NOCC[C@@H]3C=C[C@H](OC(C)=O)[C@@H](COC(C)=O)O3)[C@@H]2O)c1`: 0.206; for `CC(C)(C)N1C(=O)[C@H]2[C@H]3[C@H](O)[C@H](O)CC(=NOC[C@@H](O)COCc4ccco4)[C@H]3CC[C@H]2C1=O`: 0.72.
The same measure for `CCc1cc2c(nc1CC)CCN(CCC(C)=NO[C@@H]1O[C@H](COC(C)=O)[C@@H](OC(C)=O)[C@H](OC(C)=O)[C@H]1OC(C)=O)C2`: 0.719; for `CO[C@H]1COC(=O)CC=C[C@H](C)[C@H](OC)COC(=O)[C@@H](C)NC(=O)CC=C[C@@H]1C`: 0.356; for `O=C1[C@H]2[C@H]3[C@H](O)[C@H](O)CC(=NO[C@@H]4O[C@H](CO)[C@@H](O)[C@H](O)[C@H]4O)[C@H]3CC[C@H]2C(=O)N1C[C@@H]1CCCO1`: 0.184.
The figure for `CC(=O)OC[C@H]1O[C@@H](ON=C(C)C)[C@H](OC(C)=O)[C@@H](OC(C)=O)[C@@H]1OC(C)=O` is -0.245; for `O=C1[C@H]2[C@H]3[C@H](O)[C@H](O)CC(=NO[C@@H]4O[C@H](CO)[C@@H](O)[C@H](O)[C@H]4O)[C@@H]3CC[C@H]2C(=O)N1C1CCCCC1` it is 0.0473; for `CC(C)CON=C1C[C@@H](O)[C@@H](O)[C@@H]2[C@@H]3C(=O)N(Cc4ccccc4)C(=O)[C@@H]3CC[C@H]12` it is 0.106.
For the compound `CC(CCN1CCCc2nc(C)c(C)cc21)=NOC[C@@H](C)[C@H](OCc1ccccc1)C(C)C`, the composite z-score came out at 0.548.
The same measure for `C[C@@H]1CC[C@H]2C(=O)OC(CN3C(=O)c4ccccc4C3=O)CN2[C@H]1c1ccc(Br)cc1` (stereo partly specified): 0.338; for `O=C1[C@H]2[C@H]3[C@H](O)[C@H](O)CC(=NOC[C@@H](O)COCc4ccco4)[C@@H]3CC[C@H]2C(=O)N1Cc1ccccc1`: 0.64.
`CC(=O)OC[C@H]1O[C@H](CC=NOC(C)CN2CCCc3nc(C)c(C)cc32)C=C[C@@H]1OC(C)=O` (stereo partly specified): the composite z-score was 0.618.
On to `CC1(C)O[C@H]2OC([C@H](O)CON3C(=O)c4ccccc4C3=O)[C@H](O)[C@H]2O1` (stereo partly specified), for which the composite z-score turned out to be 0.291.
The same measure for `COC(=O)CC=C[C@@H](C)[C@@H](C=NOC(C)CN1CCCCc2nc(C)c(C)cc21)NS(=O)(=O)c1ccc(C)cc1` (stereo partly specified): -0.0903; for `C=CC[C@@H]1C=C[C@H](Oc2ccc(C)cc2)[C@@H](COC(=O)NCc2cccc3ccccc23)O1`: 0.427.
The figure for `CCOC(=O)[C@H](Cc1ccccc1)NC(=O)CCC1CC(OC(=O)NCc2ccc3c(c2)OCO3)CC2(CCCC(COC(=O)NCCOC)O2)O1` (stereo partly specified) is 0.515.
The figure for `CC(C)=CCCC(C)=CCON=C1C[C@@H](O)[C@@H](O)[C@@H]2[C@@H]3C(=O)N([C@@H](C)c4ccccc4)C(=O)[C@@H]3CC[C@@H]12` is 0.242.
Take `CC(C)(C)N1C(=O)[C@H]2[C@H]3[C@H](O)[C@H](O)CC(=NNC(=O)OCc4ccccc4)[C@@H]3CC[C@H]2C1=O`: the composite z-score is 0.195.
The same measure for `CCOC(=O)CCN1C(=O)[C@H]2[C@H]3[C@H](O)[C@H](O)CC(=NNC(=O)OCc4ccccc4)[C@H]3CC[C@H]2C1=O`: -0.0907; for `CO[C@@H]1COC(=O)[C@H](CCSC)NC(=O)CC=C[C@@H](C)COC(=O)[C@@H]2CCCN2C(=O)CC=C[C@H]1C`: 0.352; for `CCOC(=O)NN=C1C[C@@H](O)[C@@H](O)[C@@H]2[C@@H]3C(=O)N(C[C@@H]4CCCO4)C(=O)[C@@H]3CC[C@H]12`: 0.0356.
As to `C#CCCCON=C1C[C@@H](O)[C@@H](O)[C@@H]2[C@@H]3C(=O)N(C4CCCCC4)C(=O)[C@@H]3CC[C@@H]12`, the composite z-score amounted to 0.0169.
